# Data from PubChem BioAssay (NCI).
# Compounds without any hit were thinned out: in the full panel of roughly 83,000, 20% have a hit.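 In brief: 96-well plates, 48 h treatment, single concentration, percent growth endpoint.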 Active and inactive are the calls of the source. Rule for the calls: active = growth percent below 10; inactive = the rest.
# What was measured:
# Test in all cases: NCI-60 one-dose screen, 48 h (100 = growth as untreated, 0 = no growth, -100 = all killed)
# Conditions in all cases: 10 µM unless noted
# [1] = tested on: T-47D breast
# [2] = tested on: BT-549 breast
# [3] = tested on: MDA-MB-435 melanoma
# [4] = tested on: SW-620 colon
# [5] = tested on: MCF7 breast
# [6] = tested on: HCT-116 colon
# [7] = tested on: KM12 colon
# [8] = tested on: HCC-2998 colon
SMILES,growth [1],growth [2],growth [3],growth [4],growth [5],growth [6],growth [7],growth [8]
C[C@@H]1OCC2(CCN(c3cnc(C(=O)Nc4cc(F)cc5cccnc45)cn3)CC2)[C@@H]1N,37.1% (inactive),90.1% (inactive),82.9% (inactive),12.5% (inactive),2.1% (active),15.7% (inactive),83.7% (inactive),
CC1=C(C)C(=O)C(Nc2cccc(C(F)(F)F)c2)=C(Br)C1=O,17.6% (inactive),110% (inactive),103% (inactive),48.7% (inactive),,20% (inactive),90.7% (inactive),108% (inactive)
Cn1c(SCC(=O)c2ccc(Br)cc2)nc2ccccc2c1=O,78.4% (inactive),98.9% (inactive),103% (inactive),102% (inactive),,86.1% (inactive),98.7% (inactive),108% (inactive)
C#CCN(C)CCCOc1ccc(NCc2ccc(C(=O)NO)cc2)cc1Cl,0.446% (active),75.4% (inactive),9.64% (active),12.2% (inactive),,10.7% (inactive),24.2% (inactive),
O=C(CCCCCCNC(=O)C(O)(O)C(F)(F)F)Nc1ncc(-c2ccccc2)s1,8.47% (active),-9.98% (active),0.873% (active),0.575% (active),,2.27% (active),-28.7% (active),-46.1% (active)
O=c1c2cc(-c3ccc(F)cc3F)ccc2n(O)c(=O)n1-c1cccc(C(F)(F)F)c1,-15.9% (active),-3.54% (active),1.71% (active),16.3% (inactive),,1.93% (active),7.94% (active),9.79% (active)
C#C[C@]1(O)CC[C@H]2[C@@H]3CC=C4c5sc(Nc6ccc(C)cn6)nc5CC[C@]4(C)[C@H]3CC[C@@]21C,18.9% (inactive),-12.7% (active),-51.8% (active),-53.1% (active),,5.1% (active),-35.5% (active),19.2% (inactive)
O=C(CCCCCCNC(=O)C(O)(O)C(F)(F)F)Nc1ccc(Cl)cc1,10.5% (inactive),45.9% (inactive),11.6% (inactive),5.2% (active),17.3% (inactive),3.99% (active),20.6% (inactive),
COc1ccc(C(C)=C(c2ccc(OCCN(C)C)cc2)c2ccc(OCCN(C)C)cc2)cc1,-60.6% (active),-27.3% (active),-75.7% (active),-65.8% (active),,-81% (active),-8.05% (active),-69.4% (active)
O=S(=O)(Oc1ccc(-c2cn3ccoc3n2)cc1)c1cccc(C(F)(F)F)c1,85.5% (inactive),98.8% (inactive),101% (inactive),103% (inactive),,102% (inactive),95.7% (inactive),99.8% (inactive)
CCN(CC)c1ccc(/C=N/NC(=O)c2ccc(NS(C)(=O)=O)cc2)c(O)c1,26.3% (inactive),11.6% (inactive),28.8% (inactive),36.9% (inactive),,21.7% (inactive),15.2% (inactive),38.5% (inactive)
O=C(NNc1nc2cc(F)cc(F)c2n2cccc12)c1cccnn1,9.21% (active),31.5% (inactive),24% (inactive),,10.4% (inactive),22.4% (inactive),24.2% (inactive),65.6% (inactive)
Oc1[nH]c2ccc(Cl)cc2c1N=Nc1nc(N=Nc2c(O)[nH]c3ccc(Cl)cc23)nc(N2CCCCC2)n1,81.5% (inactive),122% (inactive),75.8% (inactive),15.5% (inactive),,23.9% (inactive),47.6% (inactive),38.7% (inactive)
Cc1cc(C)cc(NC2=C(Cl)C(=O)c3nc(C)ccc3C2=O)c1,-20% (active),66.6% (inactive),-78.8% (active),-6.15% (active),,9.38% (active),76.8% (inactive),77.6% (inactive)
NS(=O)(=O)c1ccc(Nc2nc(N/N=C/C=C/c3ccccc3)nc(Nc3ccccc3)n2)cc1,18.9% (inactive),65.9% (inactive),51.6% (inactive),51.1% (inactive),,29.5% (inactive),55.4% (inactive),38.3% (inactive)
CN(C)CC(=O)Nc1nc(-c2cccc(NS(=O)(=O)c3cccc4c(N(C)C)cccc34)c2)cs1,56.9% (inactive),87.8% (inactive),99% (inactive),105% (inactive),68.3% (inactive),80.1% (inactive),94.1% (inactive),

SMILES,growth [1],growth [2],growth [3],growth [4],growth [5],growth [6],growth [7],growth [8]
CCCCCCNC(=O)Oc1ccc(/C(=C(/C)c2ccc(Cl)cc2)c2ccc(OCCN3CCCCCC3)cc2)cc1,48.2% (inactive),101% (inactive),70% (inactive),22.4% (inactive),,30.9% (inactive),58.9% (inactive),90.7% (inactive)
C/C(=N\NC(N)=S)c1nnn(-c2ccc([N+](=O)[O-])cc2)c1C,92% (inactive),95.5% (inactive),102% (inactive),94.9% (inactive),,98.6% (inactive),96.8% (inactive),
C#CCOc1cccc(-c2nc(N)nc(Nc3ccccc3SSc3ccccc3Nc3nc(N)nc(-c4cccc(OCC#C)c4)n3)n2)c1,40.5% (inactive),58.8% (inactive),72.7% (inactive),71.4% (inactive),,45.7% (inactive),3.92% (active),94.6% (inactive)
COc1ccc2c(c1)c(-c1nc(N)nnc1-c1c[nH]c3ccccc13)cn2C,41.2% (inactive),49.2% (inactive),-47.8% (active),17.2% (inactive),,23.1% (inactive),24.4% (inactive),82.9% (inactive)
COc1cc(-c2nc(-c3ccccc3)[nH]c2-c2ccnc(NCCCNS(=O)(=O)c3cccc(F)c3)n2)ccc1F,66.5% (inactive),128% (inactive),82% (inactive),,83.1% (inactive),75.1% (inactive),85.8% (inactive),142% (inactive)
Cc1ccc(NC(=O)Nc2nc3ccc([N+](=O)[O-])cc3s2)cc1,-22.3% (active),-9.82% (active),-7.46% (active),8.56% (active),,1.1% (active),-3.91% (active),6.19% (active)
Brc1ccc(-c2cc(-c3ccc4c(c3)OC=CO4)n[nH]2)s1,48.5% (inactive),91.3% (inactive),15.3% (inactive),79.1% (inactive),,91.5% (inactive),58.6% (inactive),84.5% (inactive)
Clc1ccc(CSc2nnc(-c3ccc(Cl)cc3)n2-c2ccccc2)cc1,80.9% (inactive),58.6% (inactive),90% (inactive),91.6% (inactive),,75.3% (inactive),92.6% (inactive),95.8% (inactive)
Brc1cc(-c2cc(-c3ccc4c(c3)OCCO4)[nH]n2)cs1,38.5% (inactive),66% (inactive),-26.8% (active),36.7% (inactive),14.7% (inactive),41.5% (inactive),27.7% (inactive),
O=C(CSc1nnc(-c2cccs2)n1-c1ccccc1)Nc1ccccc1F,88.9% (inactive),89.2% (inactive),3.39% (active),69.3% (inactive),58.9% (inactive),83.7% (inactive),61.5% (inactive),
CCc1cc(OC(=O)N2CCC(N3CCCCC3)CC2)ccc1Nc1cc(-c2ccc(-n3cccn3)cc2)[nH]n1,97.2% (inactive),87.6% (inactive),37.3% (inactive),-38.3% (active),,-64.1% (active),70.1% (inactive),83.8% (inactive)
CCOC(=O)c1cccc(NC2=C(Cl)C(=O)c3nc(C)ccc3C2=O)c1,56.4% (inactive),121% (inactive),108% (inactive),84.3% (inactive),76% (inactive),76.7% (inactive),105% (inactive),
C1=CC(c2nn3c(-c4ccccc4)nnc3s2)=Cc2ccccc2O1,19.7% (inactive),77.9% (inactive),46.7% (inactive),16.6% (inactive),,41.1% (inactive),85.5% (inactive),97% (inactive)
Cc1[nH]c(C(=O)Nc2ccccc2OCc2cccc(C(=O)NC3CCCNC3)c2)c(Cl)c1Cl (configuration not stated),-9.08% (active),98.8% (inactive),-80.2% (active),-68.8% (active),,-67% (active),-78.4% (active),-90% (active)
O=C1Nc2cc(Cl)ccc2/C1=C\c1ccc(OCc2ccccc2)cc1,95.7% (inactive),101% (inactive),99.4% (inactive),99.4% (inactive),61.6% (inactive),97.7% (inactive),95.1% (inactive),
CNC(=O)Nc1ccc(Nc2cc(-c3ccc(-n4cccn4)cc3)[nH]n2)c(C)c1,104% (inactive),111% (inactive),105% (inactive),126% (inactive),,107% (inactive),101% (inactive),123% (inactive)
